Source: PubChem BioAssay (National Center for Advancing Translational Sciences (NCATS))
A selection: hits, their analogues and other compounds. The true share with any hit is near 9.4%.
ELG1 genotoxic: inducers of genotoxicity in HEK293T ELG1-luciferase cells | Potency, µM (top dose mostly 46 µM), for inactives: top-dose activity change, positive = activation, most hits filed as activators | AID 504466 | HEK293T ELG1-luciferase reporter, luminescence, 16 h | 1.3% of 330,000 active; also: % of control where 0% means no effect; nearly all actives have a fitted effect of over 60% in size
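16 hr compound incubation (37 °C, 5% CO2) of HEK293T cells carrying luciferase-tagged ELG1; luciferase then measured by ONE-Glo luminescence after 30 min at RT.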
NPC1 prom act: activates the NPC1 promoter; Huh7 NPC1 promoter luciferase reporter, 24 h; Potency, µM (titrated, usually from 9.22 µM), for the others: at the highest dose activation, most hits filed as activators; 2.4% of 320,000 active; also: % of control where 0% means no effect; nearly all actives have a fitted effect of over 60% in size
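Luminescence read-out of NPC1 promoter-driven luciferase in stably transfected Huh7 cells; compounds delivered in DMSO and left 24 h at 37C, 5% CO2, qHTS titration format.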
ELG1 DNA repair: inhibitors of ELG1-dependent DNA repair in HEK293T cells. HEK293T ELG1-luciferase reporter, luminescence, 16 h; DNA damage induced by 5-fluorouridine. Potency, µM (top dose mostly 46.1 µM), for inactives: at the highest dose activity change, negative = inhibition, actives largely listed as inhibitors. 2.3% of 330,000 active. AID 504467; also: % is scaled to controls: 0 for no effect and ±100 for the full control effect; nearly all actives have a fitted effect of over 55% in size
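Step one: seed 2,000 cells per well. Step two: pin-transfer compound or DMSO alongside 5-fluorouridine. Step three: incubate 16 hr, 37 °C, 5% CO2. Step four: add ONE-Glo, wait 30 min, read luminescence.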
SMN2 splice up: enhancers of SMN2 splice variant expression; Potency, µM (titrated, usually from 46.1 µM), for inactives: at the top dose activity change, positive = activation, usual class: activators; 2.8% of 210,000 active; AID 1458; HEK293 SMN2-luciferase splicing reporter, luminescence, 30-36 h; also: % of control where 0% means no effect; nearly all actives have a fitted effect of over 55% in size
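qHTS luciferase splicing reporter: luminescence rises when SMN2 exon 7 is included in transfected HEK293 cells. Compound exposure lasted 30-36 h at 37C, with 4.5 mM final sodium butyrate as control, followed by a ONE-Glo read.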
Rab9 promoter act: activates the Rab9 promoter; AID 485297; 2.8% of 320,000 active; Potency, µM (doses to about 9.22 µM), inactives show top-dose activation, negative = inhibition, most hits filed as activators; Huh7 Rab9 promoter-luciferase reporter, luminescence, 24 h; also: % of control where 0% means no effect; nearly all actives have a fitted effect of over 60% in size
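Promoter activation is measured as luciferase luminescence in Huh7 cells stably transfected with a Rab9 promoter–luciferase construct, following 24 h compound exposure at 37 °C and 10 min reagent incubation at ambient temperature.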
FLuc counter: counter-screen for miR-21 project: firefly luciferase inhibitors or activators; purified FLuc, Km substrates, luminescence inhibition; Potency, µM (highest dose often 57.5 µM), inactives show at the top dose activity change, negative = inhibition, usual class: inhibitors; 6.9% of 360,000 active; P08659;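 also: plate controls were vehicle for no effect and reference inhibitor for full effect; nearly all actives have a fitted effect of over 55% in size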
Target sequence (P08659 whole entry, looked up): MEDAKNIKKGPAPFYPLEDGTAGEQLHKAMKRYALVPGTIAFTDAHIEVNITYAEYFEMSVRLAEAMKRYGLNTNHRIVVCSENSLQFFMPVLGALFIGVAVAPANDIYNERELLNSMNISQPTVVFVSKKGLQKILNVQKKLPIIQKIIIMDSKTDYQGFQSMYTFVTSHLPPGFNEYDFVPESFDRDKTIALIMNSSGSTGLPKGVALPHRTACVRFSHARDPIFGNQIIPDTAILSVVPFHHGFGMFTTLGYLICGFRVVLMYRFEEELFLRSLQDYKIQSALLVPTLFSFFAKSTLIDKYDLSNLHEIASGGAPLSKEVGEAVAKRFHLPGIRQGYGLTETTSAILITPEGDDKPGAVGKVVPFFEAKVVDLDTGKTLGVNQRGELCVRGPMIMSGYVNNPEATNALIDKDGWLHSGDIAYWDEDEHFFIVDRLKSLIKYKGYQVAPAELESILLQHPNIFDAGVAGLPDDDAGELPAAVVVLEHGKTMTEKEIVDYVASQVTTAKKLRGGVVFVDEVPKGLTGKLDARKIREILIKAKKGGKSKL
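Purified P. pyralis luciferase (10nM final) with 10uM D-luciferin and 10uM ATP (Km levels) in 50mM Tris acetate pH 7.5, 10mM Mg acetate, 0.01% Tween-20, 0.05% BSA; qHTS 6-point titration, ~60 µM downward; luminescence read.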
Starred values were filed as active, the others as inactive; u = inconclusive; x = no result given; [ ] = dose if it differs, or a comment. Calls follow the shape of the dose curve; as a rule, active = well fitted curve in the direction sought with a large enough effect; inconclusive = small, poorly fitted or top-dose-only effect, or another doubt; inactive = no such curve, though single readings can be large; an effect the other way counts as inactive or inconclusive. Potency is read from the fitted curve at half-maximal effect.

SMILES	ELG1 genotoxic	NPC1 prom act	ELG1 DNA repair	SMN2 splice up	Rab9 promoter act	FLuc counter
O=C(Nc1ccccc1)Nc1ccc(Br)cc1F	13.8%	u	u	12.6µM*	u	u
COc1cccc(C(=O)N2CCCCC2CCN2CCCCC2)c1 (configuration not stated)	x	x	x	4.1%	x	-0.1%
O=C(CSc1nc2nn(-c3ccccc3)c(=O)c-2c2n1CCCCC2)Nc1ccc(OC(F)F)cc1	-3.7%	x	13µM*	x	x	x
COc1ccc(-c2cc(C(=O)NCCc3ccc(OC)c(OC)c3)c3ccccc3n2)cc1	x	x	x	3.0%	x	6.75µM*
O=C1C(=O)N(C2CCN(C(=O)c3cccc(Cl)c3)CC2)CCN1Cc1ccc(F)cc1	x	x	x	x	x	3.2%
Cc1oc(CC(C)C)cc1C(=O)Nc1ccc(C(=O)O)cc1	-41.0%	u	u	10.7%	21.1%	12µM*
Cc1ccc(S(=O)(=O)N2CCN(S(=O)(=O)N3CCCCC3)CC2)c(C)c1	-5.6%	-4.9%	16.4µM*	-43.1%	-0.3%	8.6%
CCC(C)Sc1nc2c(c(=O)[nH]c(=O)n2C)n1CCc1ccccc1 (configuration not stated)	-3.3%	1.7%	u	-10.6%	-3.4%	2.4%
CC1CCN(C(=O)c2scc3c2OCCO3)CC1	-11.9%	1.9%	18.4µM*	-19.5%	-3.8%	1.3%
COc1ccc(N2CCN(C(=O)c3cccn3-c3nnc(N4CCCC4)s3)CC2)cc1	x	x	x	x	x	-10.6%
O=C(NCCCc1ccccc1)c1nn(-c2ccccc2F)nc1CO	x	x	x	-30.8%	x	-8.4%
CCC(=O)N1CCc2cc(Br)cc(S(=O)(=O)N3CCC(C(=O)Nc4ccccc4F)CC3)c21	x	x	x	-3.6%	x	-1.4%
CC1CCN(S(=O)(=O)c2ccc(C(=O)Nc3ccccn3)cc2)CC1	20.6µM*	u	u	x	22.0%	u
CCc1cccc(C)c1NC(=O)Cn1cc2c(n1)CCCCC2	x	x	x	-6.7%	x	6.8%
COc1ccc(NCc2c(O)ccc3ccccc23)cc1	x	x	x	-9.6%[9.22 µM]	x	x
CC(=O)Nc1ccc2c(c1)CCCC2	2.6%	2.7%	u	x	7.1%	-13.8%
O=C(COC(=O)c1ccccc1-n1cnnn1)c1ccc(F)c(F)c1	u	13.7%	u	x	12.8%	u
O=C(NNc1nc2ccccc2s1)c1ccccc1F	-1.5%	7.4%	21.9%	0.0%	1.7%	-1.1%
Cc1ccc(C(=O)Nc2nc(=O)n(C)s2)cc1	u	3.16µM*	u	u	2.82µM*	2.13µM*
CSc1ccc(/C=N/NC(=O)c2cc(O)cc(O)c2)cc1	u	u	u	u	u	9.53µM*
Cc1ccc(-c2nc(Nc3cccc(O)c3)c3ccccc3n2)cc1	-7.6%	2.4%	20.6µM*	x	-6.7%	21.3µM*
Cc1cccc(N(C)S(=O)(=O)c2nnc(NC(=O)c3ccco3)s2)c1	3.6%	-0.9%	7.4%	x	-0.1%	0.0%
Cc1nn(-c2cc(C(F)(F)F)ccn2)c(=O)o1	-2.7%	-2.1%	-8.4%	x	-8.0%	3.0%
O=C(O)CC1S/C(=N/N=C/C=C/c2ccccc2)NC1=O (configuration not stated)	3.2%	-2.0%	11.0%	-5.5%	-0.1%	19µM*
CC(C)SCCCCOc1ccc2ccccc2c1	2.7%	u	u	22.1%	u	16.9µM*
CC1CCCN(C(=O)CSc2nc3ccccc3o2)C1 (configuration not stated)	u	2.51µM*	u	19.0%	3.16µM*	16.9µM*
O=C1OC(c2ccc(Cl)cc2)=C/C1=C/c1cccnc1	-2.9%	0.0%	2.7%	x	7.7%	-14.5%
